In PubChem BioAssay:
The source made the active and inactive calls.

Legend:
[1] = anti-His antibody binders, primary screen, artefact control for SMM control protein annotation, biochemical, small-molecule microarray, 635 nm fluorescence (AID 1128); details: anti-His Alexa647 antibody binding, higher = more signal;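 also: score merges feature fluorescence with signal-to-noise for each printed compound spot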
[2] = test system: Human papillomavirus type 1a E7 protein (residues 1-88); assay: HPV1a E7 small-molecule binders, primary screen, biochemical, small-molecule microarray, residues 1-88, 635 nm (AID 1129); details: small-molecule microarray binding, fluorescence 635 nm; higher = more signal
[3] = target: Focal adhesion kinase 1 (Homo sapiens) (UniProt Q05397); assay: small-molecule microarray binders of FAK, primary screen, biochemical, 635/667 nm fluorescence, BSA, DTT (AID 1130); details: PTK2 binding, 635 nm fluorescence, higher = more signal;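 also: composite of spot emission at 667 nm and signal to noise over triplicate slides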
Sequence of Focal adhesion kinase 1 (Homo sapiens) (Q05397 whole entry, looked up): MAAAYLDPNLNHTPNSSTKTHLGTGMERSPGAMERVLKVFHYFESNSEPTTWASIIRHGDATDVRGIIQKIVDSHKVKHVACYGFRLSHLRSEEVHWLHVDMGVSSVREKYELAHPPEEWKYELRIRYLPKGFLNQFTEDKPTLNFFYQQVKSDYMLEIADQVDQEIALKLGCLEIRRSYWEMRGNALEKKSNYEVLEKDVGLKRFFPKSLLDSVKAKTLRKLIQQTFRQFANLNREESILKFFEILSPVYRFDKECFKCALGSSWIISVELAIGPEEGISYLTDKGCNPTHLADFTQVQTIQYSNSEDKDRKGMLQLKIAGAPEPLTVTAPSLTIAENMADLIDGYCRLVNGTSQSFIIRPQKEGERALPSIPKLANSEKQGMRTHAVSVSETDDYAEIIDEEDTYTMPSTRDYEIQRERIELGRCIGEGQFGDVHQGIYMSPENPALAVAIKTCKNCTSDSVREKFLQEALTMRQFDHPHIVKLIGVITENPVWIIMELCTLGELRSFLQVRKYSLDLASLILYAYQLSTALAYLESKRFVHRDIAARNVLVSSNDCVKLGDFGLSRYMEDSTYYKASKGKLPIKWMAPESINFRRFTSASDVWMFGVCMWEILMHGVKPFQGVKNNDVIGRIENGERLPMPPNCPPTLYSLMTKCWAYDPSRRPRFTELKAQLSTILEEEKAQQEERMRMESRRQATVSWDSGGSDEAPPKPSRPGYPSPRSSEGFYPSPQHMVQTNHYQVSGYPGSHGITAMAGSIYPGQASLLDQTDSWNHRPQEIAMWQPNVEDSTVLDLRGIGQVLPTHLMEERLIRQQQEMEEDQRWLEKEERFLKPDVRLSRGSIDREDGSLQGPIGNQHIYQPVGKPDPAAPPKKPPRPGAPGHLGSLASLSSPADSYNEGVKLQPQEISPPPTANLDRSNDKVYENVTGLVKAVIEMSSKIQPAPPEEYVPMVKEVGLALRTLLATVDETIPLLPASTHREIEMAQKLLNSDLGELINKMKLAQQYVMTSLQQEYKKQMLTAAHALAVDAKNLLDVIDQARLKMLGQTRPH

[4] = test system: Fibrinogen (Alexa647-labelled); assay: fibrinogen binders on compound microarrays, profiling panel, artefact control for SMM control-protein annotation, biochemical, small-molecule microarray, 635/667 nm fluorescence (AID 1131); details: fibrinogen-A647 binding fluorescence, higher = more signal;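 also: z-score merges 667 nm fluorescence with per-spot signal-to-noise over triplicate slides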
[5] = target: Follistatin (Homo sapiens) (UniProt P19883); assay: follistatin binders on small-molecule microarrays, primary screen, biochemical, small-molecule microarray, 635/667 nm fluorescence (AID 1132); details: FST binding, 635 nm fluorescence, higher = more signal
Sequence of Follistatin (Homo sapiens) (P19883 whole entry, looked up): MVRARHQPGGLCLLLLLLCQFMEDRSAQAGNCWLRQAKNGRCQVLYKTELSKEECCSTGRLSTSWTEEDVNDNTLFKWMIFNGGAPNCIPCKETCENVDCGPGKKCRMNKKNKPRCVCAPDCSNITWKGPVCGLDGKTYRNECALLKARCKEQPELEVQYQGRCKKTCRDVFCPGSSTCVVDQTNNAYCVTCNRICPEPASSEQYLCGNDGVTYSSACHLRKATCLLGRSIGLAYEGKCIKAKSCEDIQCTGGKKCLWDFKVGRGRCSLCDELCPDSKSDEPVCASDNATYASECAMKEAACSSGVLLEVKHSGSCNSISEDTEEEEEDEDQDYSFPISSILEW

[6] = target: Fibroblast growth factor 2 (Homo sapiens) (UniProt P09038); assay: FGF2 binders on small-molecule microarrays, primary screen, biochemical, small-molecule microarray, 635/667 nm fluorescence (AID 1133); details: small-molecule microarray binding, FGF2, fluorescence 635/667; higher = more signal
Sequence of Fibroblast growth factor 2 (Homo sapiens) (P09038 whole entry, looked up): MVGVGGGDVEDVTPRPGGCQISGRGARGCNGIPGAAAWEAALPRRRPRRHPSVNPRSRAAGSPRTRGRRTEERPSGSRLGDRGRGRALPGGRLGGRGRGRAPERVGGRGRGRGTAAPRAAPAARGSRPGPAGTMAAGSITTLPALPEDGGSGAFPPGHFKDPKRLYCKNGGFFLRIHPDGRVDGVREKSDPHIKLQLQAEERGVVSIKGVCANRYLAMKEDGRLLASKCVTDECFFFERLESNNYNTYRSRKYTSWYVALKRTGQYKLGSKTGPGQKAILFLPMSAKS

[7] = mitochondrial membrane potential change in A549 cells, profiling panel, cell-based, JC-1 fluorescence, basal, 24 h, 100 nL (AID 1138); details: higher = more signal;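 also: A549 lung adenocarcinoma cells under basal conditions with no added stimulus; test concentration not given here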
[8] = test system: Lefty1; assay: Lefty1 binders on small-molecule microarrays, primary screen, biochemical, small-molecule microarray, 635/667 nm fluorescence (AID 1139); details: small-molecule microarray binding, fluorescence 635/667; higher = more signal
[9] = test system: wheat germ agglutinin (Triticum aestivum), Alexa647-labelled; assay: wheat germ agglutinin binders on compound microarrays, profiling panel, artefact control for SMM control-protein annotation, biochemical, small-molecule microarray, 635/667 nm fluorescence (AID 1140); details: WGA-A647 binding, 635 nm fluorescence, higher = more signal;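 also: score merges 667 nm feature emission with signal to noise over triplicate slides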
[10] = target: Luciferin 4-monooxygenase (Photinus pyralis) (UniProt P08659); assay: firefly luciferase enzyme inhibitors, primary screen, biochemical, luminescence, purified enzyme, 2006 set (AID 1141); details: SteadyGlo luminescence, 30 min, higher = more signal, called active from +8 up or from −8 down;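 also: cell-free assay with purified firefly luciferase at 100 ng per well in PBS; test concentration not given here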
Sequence of Luciferin 4-monooxygenase (Photinus pyralis) (P08659 whole entry, looked up): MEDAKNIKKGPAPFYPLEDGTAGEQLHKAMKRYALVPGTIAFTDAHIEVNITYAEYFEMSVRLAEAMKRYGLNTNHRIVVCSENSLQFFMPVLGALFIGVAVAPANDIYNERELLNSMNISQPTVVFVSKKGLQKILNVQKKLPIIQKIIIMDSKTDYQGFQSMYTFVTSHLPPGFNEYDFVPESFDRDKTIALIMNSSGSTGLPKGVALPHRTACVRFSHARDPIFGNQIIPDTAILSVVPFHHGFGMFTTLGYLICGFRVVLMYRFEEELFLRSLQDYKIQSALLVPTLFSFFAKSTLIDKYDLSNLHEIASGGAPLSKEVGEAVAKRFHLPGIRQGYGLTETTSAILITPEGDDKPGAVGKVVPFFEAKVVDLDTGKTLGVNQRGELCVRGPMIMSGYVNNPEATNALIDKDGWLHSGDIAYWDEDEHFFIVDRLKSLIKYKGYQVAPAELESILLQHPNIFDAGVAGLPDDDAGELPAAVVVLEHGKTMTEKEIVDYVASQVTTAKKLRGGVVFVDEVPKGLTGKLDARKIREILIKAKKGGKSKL

Structure (SMILES) | composite z-score [1] | composite z-score [2] | composite z-score [3] | composite z-score [4] | composite z-score [5] | composite z-score [6] | z-score [7] | composite z-score [8] | composite z-score [9] | z-score [10]
COCCCNC(=O)[C@@]1(CCC(=O)OC(C)(C)C)N=C(c2ccc(OCCCO)cc2)O[C@H]1c1ccccc1CN=[N+]=[N-] | 3.15 | 1.04 | 1.02 | 1.01 | 1.39 | 1.28 | -0.49 | -0.34 | 1.2 | -1.05 (inactive)
O=C1C[C@]2(c3ccc([N+](=O)[O-])cc3)C(=O)N(CC(F)(F)F)c3cc(CO)ccc3[C@H]2N1CC12CC3CC(CC(C3)C1)C2 | -0.239 | -0.369 | 0.0419 | -1.16 | 0.77 | 0.0808 | 0.297 | 0.551 | 0.122 | 1.09 (inactive)
C[C@]1(C(=O)NCc2ccccc2)c2ccccc2C(=O)N(Cc2ccc(OC(F)(F)F)cc2)[C@H]1c1ccc(CO)cc1 | 1.71 | 1.02 | 0.549 | -0.38 | 0.49 | -0.186 | 1.27 | -0.111 | -0.403 | 0.882 (inactive)
[N-]=[N+]=NCc1ccccc1[C@@H]1OC(c2ccc(OCCCO)cc2)=N[C@]1(Cc1ccccc1)C(=O)N1CCCCC1 | 2.4 | 1.2 | 0.0473 | 0.39 | 1.41 | 1.55 | 2.06 | -0.0101 | 0.903 | -1.22 (inactive)
COC(=O)C(CC#Cc1ccc2c(c1)[C@]1(C(=O)N2)[C@H](C(=O)NC[C@H](O)c2ccccc2)[C@H]2C(=O)O[C@H](c3ccccc3)[C@H](c3ccccc3)N2[C@@H]1c1ccc(OCCO)cc1)C(=O)OC | 1.5 | 1.21 | 0.538 | 0.957 | 1.25 | 0.937 | -1.32 | 1.69 | 1.21 | -1.83 (inactive)
C=C[C@@H](COC(C)=O)N(Cc1ccccc1[N+](=O)[O-])S(=O)(=O)c1ccc(Br)cc1 | 2.18 | 1.11 | 0.547 | 0.619 | 1.42 | 1.51 | 0.505 | 0.929 | 0.567 | 0.335 (inactive)
[N-]=[N+]=NCc1ccccc1[C@H]1OC(c2ccc(OCCCO)cc2)=N[C@@]1(CCS(=O)(=O)c1ccccc1)C(=O)N1CCOCC1 | 0.997 | 0.871 | 0.176 | 1.04 | 1.31 | 1.01 | -0.988 | -0.0664 | 1.35 | -1.26 (inactive)
CCCCC=C[C@@H](NC(=O)c1ccc(C(=O)OC)cc1)c1ccccc1 | 0.59 | 1.05 | 0.694 | 0.875 | 0.293 | 0.0889 | 0.769 | 0.335 | 0.658 | 1.73 (inactive)
CCOC(=O)C1=CCC(C(C)(C)C)N(S(=O)(=O)c2ccc(C)cc2)C1 (stereo not given) | 0.992 | 1.26 | 0.225 | 1.01 | 1.29 | 1.39 | 0.363 | 1 | 0.722 | 0.916 (inactive)
C=CCC(OC(C)=O)[C@@H]1[C@@H](N(Cc2ccc(-c3cccc(C(F)(F)F)c3)o2)C(=O)c2ccc(C)cc2)c2cc(OCCCO)ccc2N1C(=O)c1ccc(-c2ccccc2)cc1 (stereo not given in full) | -0.488 | -0.626 | 0.134 | -0.238 | 0.65 | 0.0875 | 2.31 | 0.899 | 0.639 | -1.4 (inactive)
COc1ccccc1CN1C(=O)c2ccccc2[C@@H](C(=O)NCCN2CCOCC2)[C@@H]1c1ccc(CO)cc1 | -0.355 | 0.789 | -0.444 | 0.234 | 0.912 | 1.26 | 0.708 | -0.0327 | 0.285 | 0.706 (inactive)
CN(C)C(=O)[C@@]1(CCC(=O)OC(C)(C)C)N=C(c2ccc(OCCCO)cc2)O[C@H]1c1ccccc1 | 3.44 | 1.11 | 0.384 | 0.65 | 0.381 | -0.309 | -0.457 | -0.943 | 0.798 | -0.874 (inactive)
O=c1cccc(CCc2ccccc2)o1 | 1.24 | 0.741 | 0.675 | -0.229 | 0.641 | 0.257 | 0.426 | 0.593 | 0.211 | 0.0302 (inactive)
CCOC(=O)C[C@H]1[C@H](OC(=O)Cc2ccc3c(c2)OCO3)[C@@H](NC(=O)c2ccc(-c3ccccc3)cc2)c2cc(OCCCO)ccc2N1C(=O)c1ccccc1 | 0.18 | 1.06 | 0.356 | 0.672 | 0.526 | 0.685 | 2.42 | 0.419 | 0.507 | -1.16 (inactive)
O=C1C2C=CC(C(O)c3ccc(F)cc3)N(Nc3ccccc3)C2C(=O)N1c1ccccc1 (stereo not given) | 1.33 | 1.22 | 0.734 | 0.266 | -0.143 | -0.762 | -0.101 | -0.233 | 0.684 | 0.165 (inactive)
COc1cc(C(O)C2C=CC3C(=O)N(c4ccccc4)C(=O)C3N2Nc2ccc(C#N)cc2)cc(OC)c1OC (stereo not given) | 2.58 | 1.31 | 1.04 | 1.11 | 1.02 | 0.0977 | 0.142 | -0.0667 | 1.51 | 0.282 (inactive)
